From PubChem BioAssay (Tox21) come the findings set out here.

Where “and” joins values, the source holds several entries; their conditions need not be identical. Equal values may be shown once. Records with an inconclusive call do not appear. Values without a mark were called inactive. Calls of active or inactive are those of the source. Unless noted, calls come from the whole dose curve; as a rule, active = well fitted curve in the direction sought with a large enough effect in the repeat runs; inconclusive = weak or mixed curves; inactive = no such curve, though single readings can be large; an effect the other way counts as inactive or inconclusive.

A short description of experiment [1]: qHTS assay to identify aromatase inhibitors - cell viability counter screen (AID 743084).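 Note: cells stimulated with testosterone during compound exposure; nearly all actives have a fitted effect of over 55% in size.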 Note: potency is the fitted concentration of half-maximal effect.
Experiment [2] deals with Aryl hydrocarbon receptor (Homo sapiens) (UniProt P35869). The experiment in a line: qHTS assay to identify small molecule that activate the aryl hydrocarbon receptor (AhR) signaling pathway (AID 743085).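 For activation: HG2L7.5c1 human HepG2 liver cells with stably integrated DRE-driven firefly reporter; series mostly up to about 70 µM.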 Note: nearly all actives have a fitted effect of over 15% in size. Note: potency is the fitted concentration of half-maximal effect. Put shortly: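 Reporter assay in engineered HepG2 line HG2L7.5c1, whose plasmid carries twenty dioxin responsive elements upstream of firefly luciferase. Treatment lasted 24 h at 37C; ONE-Glo luminescence gauged induction.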
Chain of Aryl hydrocarbon receptor (Homo sapiens) (P35869 whole entry, looked up): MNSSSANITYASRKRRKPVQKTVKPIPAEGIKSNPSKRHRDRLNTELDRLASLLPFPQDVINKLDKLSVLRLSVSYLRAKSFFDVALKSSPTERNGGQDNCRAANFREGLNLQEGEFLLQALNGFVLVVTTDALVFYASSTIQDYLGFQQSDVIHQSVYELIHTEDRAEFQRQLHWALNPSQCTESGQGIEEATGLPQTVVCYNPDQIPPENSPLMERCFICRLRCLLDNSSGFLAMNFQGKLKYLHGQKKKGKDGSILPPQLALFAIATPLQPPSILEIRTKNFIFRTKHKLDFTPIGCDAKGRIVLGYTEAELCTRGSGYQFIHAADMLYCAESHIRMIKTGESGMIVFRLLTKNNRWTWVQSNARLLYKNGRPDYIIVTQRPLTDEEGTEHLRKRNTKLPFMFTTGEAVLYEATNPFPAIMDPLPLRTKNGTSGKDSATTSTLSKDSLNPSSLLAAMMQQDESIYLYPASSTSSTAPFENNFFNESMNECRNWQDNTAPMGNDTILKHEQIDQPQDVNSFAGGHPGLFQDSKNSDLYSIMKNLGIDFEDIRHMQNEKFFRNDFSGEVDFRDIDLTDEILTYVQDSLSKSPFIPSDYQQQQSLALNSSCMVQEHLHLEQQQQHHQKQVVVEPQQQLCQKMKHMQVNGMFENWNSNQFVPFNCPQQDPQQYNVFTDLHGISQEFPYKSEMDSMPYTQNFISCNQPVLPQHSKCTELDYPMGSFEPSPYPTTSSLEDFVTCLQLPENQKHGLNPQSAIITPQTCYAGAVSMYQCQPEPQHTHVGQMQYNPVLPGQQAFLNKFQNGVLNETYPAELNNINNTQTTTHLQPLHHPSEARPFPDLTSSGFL
(In general: In qHTS, concentration-response curves come from the screen itself.)

The nature of experiment [3]: qHTS assay to identify small molecule that activate the aryl hydrocarbon receptor (AhR) signaling pathway - cell viability counter screen (AID 743086). For viability change, negative = cytotoxic: series mostly up to about 70 µM. Note: nearly all actives have a fitted effect of over 45% in size. Note: potency is the fitted concentration of half-maximal effect. In outline: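 Cytotoxicity counter screen: CellTiter-Fluor signal (30 min, 37 C) in 4000 HepG2 cells/well carrying the DRE-luciferase reporter, following 24 h compound exposure at 37 C.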
Experiment [4] is described as follows: qHTS assay to identify small molecule antagonists of the peroxisome proliferator-activated receptor gamma (PPARg) signaling pathway - cell viability counter screen (AID 743194). Note: nearly all actives have a fitted effect of over 55% in size. Note: potency is the fitted concentration of half-maximal effect. In outline:
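Viability was measured as CellTiter-Glo luminescence in GeneBLAzer PPARg UAS-bla HEK293H cells. These cells had been exposed 17 h at 37 C to compounds together with rosiglitazone at 50 nM final, with the beta-lactamase readout taken in the same wells.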

A short description of experiment [5]: qHTS assay for small molecule agonists of the antioxidant response element (ARE) signaling pathway - cell viability counter screen (AID 743203; calls by dose curve; note: nearly all actives have a fitted effect of over 55% in size; note: potency is the fitted concentration of half-maximal effect). In outline:
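Seeded at 2,000 cells/well, ARE-bla HepG2 cells were incubated 5 hrs before compound addition. After 16 hrs of treatment at 37C with 5% CO2, CellTiter-Glo reagent was added and luminescence read 30 min later.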

The nature of experiment [6]: qHTS assay for small molecule activators of the heat shock response signaling pathway - cell viability counter screen (AID 743209). Note: nearly all actives have a fitted effect of over 50% in size. Note: potency is the fitted concentration of half-maximal effect. Put shortly: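 First, HSE-bla HeLa cells were seeded at 1500 cells/well and kept overnight at 37 C. Next, compounds were pinned in and incubated 5 h. After the FRET substrate step, CellTiter-Glo was added and luminescence read 30 min later.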

Experiment [7] can be described thus: qHTS assay to identify small molecule agonists of the peroxisome proliferator-activated receptor delta (PPARd) signaling pathway - cell viability counter screen (AID 743211). Note: nearly all actives have a fitted effect of over 55% in size. Note: potency is the fitted concentration of half-maximal effect. In outline: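 Multiplexed format: after the 2 h room-temperature LiveBLAzer B/G FRET step, CellTiter-Glo was added to the same wells. Luminescence after 30 min gave cell viability; compound exposure was 17 h at 37C.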

The nature of experiment [8]: qHTS assay to identify small molecule antagonists of the peroxisome proliferator-activated receptor delta (PPARd) signaling pathway - cell viability counter screen (AID 743213). Note: nearly all actives have a fitted effect of over 50% in size. Note: potency is the fitted concentration of half-maximal effect. In outline: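 Agonist-stimulated (L165041, 300 nM final) HEK293H PPARd UAS-bla cells are exposed to compounds for 17 h at 37 C, and ATP-based luminescence (CellTiter-Glo) from the same wells reports cytotoxicity.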

Experiment [9] addresses Peroxisome proliferator-activated receptor delta (Homo sapiens) (UniProt Q03181). In words: qHTS assay to identify small molecule antagonists of the peroxisome proliferator-activated receptor delta (PPARd) signaling pathway (AID 743215; active = well fitted inhibition curve with a large enough effect in the signal ratio in the repeat runs, not every such curve was filed as active; the % refers to the signal ratio; note: potency is the fitted concentration of half-maximal effect; for ratio activity, negative = inhibition: series mostly up to about 62 µM). Put shortly:
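Inhibition of L165041-driven (300 nM final) PPARd signaling is scored in HEK293H UAS-bla cells. Exposure lasts 17 h at 37 C; beta-lactamase activity is then read by FRET substrate fluorescence after 2 h at room temperature.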

The nature of experiment [10]: qHTS assay to identify small molecule agonists of the farnesoid-X-receptor (FXR) signaling pathway - cell viability counter screen (AID 743218). Note: nearly all actives have a fitted effect of over 45% in size. Note: potency is the fitted concentration of half-maximal effect. Put shortly:
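Cytotoxicity counter-screen run in parallel, same wells: FXR-UAS-bla HEK 293T cells dosed 16 h at 37 C, viability read by CellTiter-Glo luminescence after 30 min at room temperature.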

Experiment [11] addresses Bile acid receptor (Homo sapiens) (UniProt Q96RI1). The experiment in a line: qHTS assay to identify small molecule agonists of the farnesoid-X-receptor (FXR) signaling pathway (AID 743220; active = well fitted activation curve with a large enough effect in the signal ratio in the repeat runs, not every such curve was filed as active; the % refers to the signal ratio). Put shortly:
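Beta-lactamase reporter under UAS control in GeneBLAzer FXR HEK 293T cells (5000/well) measured with LiveBLAzer FRET substrate after 2 h at room temperature. Compound exposure lasted 16 h at 37C.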

A short description of experiment [12]: qHTS assay to identify small molecule antagonists of the farnesoid-X-receptor (FXR) signaling pathway - cell viability counter screen (AID 743221; active = well fitted cell-killing curve with a large enough effect in the repeat runs, not every such curve was filed as active; note: nearly all actives have a fitted effect of over 50% in size; note: potency is the fitted concentration of half-maximal effect). In outline: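 CellTiter-Glo, 30 min RT, luminescence; same wells as the LiveBLAzer FRET read. Cells: FXR-UAS-bla HEK 293T. Treatment: compound with chenodeoxycholic acid 50 uM final, 16 h at 37 C.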
Experiment [13] concerns the target Peroxisome proliferator-activated receptor gamma (Homo sapiens) (UniProt P37231). In words: qHTS assay to identify small molecule antagonists of the peroxisome proliferator-activated receptor gamma (PPARg) signaling pathway (AID 743191; calls by dose curve; note: nearly all actives have a fitted effect of over 30% in size; note: potency is the fitted concentration of half-maximal effect; for ratio activity, negative = inhibition: series mostly up to about 63 µM). In outline: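 Beta-lactamase reporter under UAS control in HEK293H PPARg-bla cells; compound treatment 17 h at 37C. Read-out: fluorescence intensity after 1 h room-temperature incubation with LiveBLAzer B/G FRET substrate.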

A short description of experiment [14]: qHTS assay for small molecule activators of the heat shock response signaling pathway (AID 743210; active = well fitted activation curve with a large enough effect in the signal ratio in the repeat runs, with a control signal flat, not every such curve was filed as active; the % refers to the signal ratio;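 note: HeLa cells with beta-lactamase reporter driven by heat shock elements; series mostly up to about 63 µM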). In outline: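 HeLa HSE-bla cells, overnight plating; cpd in DMSO 5 h, 37 C; LiveBLAzer B/G FRET substrate 2.5 h RT; fluorescence intensity read.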
The target of experiment [15] is Peroxisome proliferator-activated receptor delta (Homo sapiens) (UniProt Q03181). The experiment in a line: qHTS assay to identify small molecule agonists of the peroxisome proliferator-activated receptor delta (PPARd) signaling pathway (AID 743212; calls by dose curve). In outline: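 HEK293H PPARd-bla cells; 5 h preincubation 37 C/5% CO2; compound (DMSO) 37 C; LiveBLAzer B/G FRET substrate 2 h RT; fluorescence intensity.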
Chain of Peroxisome proliferator-activated receptor delta (Homo sapiens) (Q03181 whole entry, looked up): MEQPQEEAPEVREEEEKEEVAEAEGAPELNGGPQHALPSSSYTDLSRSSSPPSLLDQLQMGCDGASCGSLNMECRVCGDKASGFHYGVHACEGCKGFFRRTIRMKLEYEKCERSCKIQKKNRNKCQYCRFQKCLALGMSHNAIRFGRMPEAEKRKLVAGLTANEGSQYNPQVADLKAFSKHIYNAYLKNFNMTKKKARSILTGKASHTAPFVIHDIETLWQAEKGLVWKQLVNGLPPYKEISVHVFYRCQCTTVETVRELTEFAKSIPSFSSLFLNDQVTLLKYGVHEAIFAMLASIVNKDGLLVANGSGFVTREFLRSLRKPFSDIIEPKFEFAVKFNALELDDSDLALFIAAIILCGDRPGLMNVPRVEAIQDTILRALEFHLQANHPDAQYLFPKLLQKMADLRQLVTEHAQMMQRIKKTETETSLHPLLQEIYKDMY

In experiment [16] the target is Vitamin D3 receptor (Homo sapiens) (UniProt P11473). In words: qHTS assay to identify small molecule agonists of the vitamin D receptor (VDR) signaling pathway (AID 743222; calls by dose curve). Put shortly: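 Quantitative HTS agonist-mode screen: compounds in DMSO were pin-transferred onto VDR-bla cells and incubated 16 h at 37C, 5% CO2. Reporter activity was detected with LiveBLAzer B/G FRET substrate after 2 h at room temperature.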
Chain of Vitamin D3 receptor (Homo sapiens) (P11473 whole entry, looked up): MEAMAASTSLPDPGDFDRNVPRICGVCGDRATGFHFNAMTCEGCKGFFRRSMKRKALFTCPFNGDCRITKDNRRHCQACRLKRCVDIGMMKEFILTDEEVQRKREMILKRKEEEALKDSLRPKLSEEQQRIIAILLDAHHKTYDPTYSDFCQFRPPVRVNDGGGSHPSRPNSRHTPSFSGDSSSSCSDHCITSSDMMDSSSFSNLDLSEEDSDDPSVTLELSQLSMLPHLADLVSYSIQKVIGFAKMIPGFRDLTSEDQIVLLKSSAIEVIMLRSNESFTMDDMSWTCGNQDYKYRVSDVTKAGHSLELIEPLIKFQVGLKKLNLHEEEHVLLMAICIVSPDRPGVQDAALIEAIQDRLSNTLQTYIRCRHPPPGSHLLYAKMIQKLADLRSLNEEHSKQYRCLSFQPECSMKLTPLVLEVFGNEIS

Experiment [17] shares this target. The experiment in a line: qHTS assay to identify small molecule antagonists of the vitamin D receptor (VDR) signaling pathway (AID 743223; active = well fitted inhibition curve with a large enough effect in the signal ratio in the repeat runs, not every such curve was filed as active; the % refers to the signal ratio). In outline:
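After VDR-bla cells are plated and left 4 h at 37C, DMSO-dissolved compounds and 3 nM (final) calcitriol agonist are added. Incubation continues 16 h at 37C; FRET beta-lactamase substrate then develops 2 h at room temperature.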

The target of experiment [18] is Peroxisome proliferator-activated receptor gamma (Homo sapiens) (UniProt P37231). The experiment in a line: qHTS assay to identify small molecule agonists of the peroxisome proliferator-activated receptor gamma (PPARg) signaling pathway (AID 743094; active = well fitted activation curve with a large enough effect in the signal ratio in the repeat runs, not every such curve was filed as active; the % refers to the signal ratio). Put shortly: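 Quantitative HTS agonist mode: stable HEK293H line with UAS-beta-lactamase reporter under PPARg control, 17 h compound exposure at 37C, fluorescence after 1 h FRET substrate loading at room temperature.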
Chain of Peroxisome proliferator-activated receptor gamma (Homo sapiens) (P37231 whole entry, looked up): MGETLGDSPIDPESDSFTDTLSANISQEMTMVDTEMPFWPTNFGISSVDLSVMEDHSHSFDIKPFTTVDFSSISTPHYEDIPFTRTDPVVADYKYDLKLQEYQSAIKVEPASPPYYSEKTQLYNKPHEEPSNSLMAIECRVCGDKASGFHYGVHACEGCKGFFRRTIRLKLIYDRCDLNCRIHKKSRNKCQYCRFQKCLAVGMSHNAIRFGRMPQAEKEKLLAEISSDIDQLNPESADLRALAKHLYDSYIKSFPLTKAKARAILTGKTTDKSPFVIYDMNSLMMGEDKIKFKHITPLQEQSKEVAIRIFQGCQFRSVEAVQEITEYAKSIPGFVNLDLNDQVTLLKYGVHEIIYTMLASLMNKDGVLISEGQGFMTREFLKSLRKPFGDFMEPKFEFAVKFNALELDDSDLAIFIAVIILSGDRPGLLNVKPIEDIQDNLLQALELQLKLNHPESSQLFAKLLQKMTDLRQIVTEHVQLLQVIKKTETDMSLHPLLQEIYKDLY

A short description of experiment [19]: qHTS assay for small molecule agonists of the antioxidant response element (ARE) signaling pathway (AID 743202; active = well fitted activation curve with a large enough effect in the signal ratio in the repeat runs, not every such curve was filed as active; the % refers to the signal ratio; note: potency is the fitted concentration of half-maximal effect). In outline:
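Quantitative high-throughput format in HepG2 cells bearing an integrated ARE-beta-lactamase reporter. Compound exposure lasted 16 h at 37 C, and fluorescence was read 2 h after adding LiveBLAzer B/G substrate at room temperature.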

Experiment [20] has as its target Bile acid receptor (Homo sapiens) (UniProt Q96RI1). The experiment in a line: qHTS assay to identify small molecule antagonists of the farnesoid-X-receptor (FXR) signaling pathway (AID 743217; active = well fitted inhibition curve with a large enough effect in the signal ratio in the repeat runs, not every such curve was filed as active; the % refers to the signal ratio). Put shortly:
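Antagonist mode against 50 uM (final) chenodeoxycholic acid stimulation in FXR-bla HEK 293T cells, 16 h at 37 °C. Inhibition detected as reduced beta-lactamase activity via LiveBLAzer B/G FRET fluorescence after 2 h at room temperature.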
% is set by controls: 0 for no effect and ±100 for the full control effect.

Chain of Bile acid receptor (Homo sapiens) (Q96RI1 whole entry, looked up): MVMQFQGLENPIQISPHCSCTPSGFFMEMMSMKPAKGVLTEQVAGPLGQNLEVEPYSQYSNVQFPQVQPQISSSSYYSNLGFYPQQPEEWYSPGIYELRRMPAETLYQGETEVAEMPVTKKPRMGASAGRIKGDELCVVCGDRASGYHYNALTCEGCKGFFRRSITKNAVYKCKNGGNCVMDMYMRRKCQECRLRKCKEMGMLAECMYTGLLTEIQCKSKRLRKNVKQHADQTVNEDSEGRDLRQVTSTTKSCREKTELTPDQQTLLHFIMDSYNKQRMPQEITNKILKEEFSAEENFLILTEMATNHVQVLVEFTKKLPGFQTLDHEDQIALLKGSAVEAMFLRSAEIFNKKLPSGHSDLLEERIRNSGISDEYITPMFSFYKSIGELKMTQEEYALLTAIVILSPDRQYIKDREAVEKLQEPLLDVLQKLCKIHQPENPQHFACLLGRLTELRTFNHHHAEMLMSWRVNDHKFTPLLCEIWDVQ

For `CCN(CC)CCOc1ccc(C(O)(Cc2ccc(Cl)cc2)c2ccc(C)cc2)cc1` (centres undefined), the Potency result in [1], in experiment [2], in [6] and in experiment [11] was “inactive” each time. Further, the Potency in experiment [3] is 29.8 µM (active); in [4], 29.8 µM (active); in [5] it was 21.1 µM (active); in experiment [7], 10.6 µM (active); in experiment [8] it was 13.3 µM (active); in [9] it was 29.8 µM (active). Also, the Potency in experiment [10] was 13.3 µM (active); in experiment [12], 29.8 µM (active).
For `O=C1c2c(O)ccc([N+](=O)[O-])c2C(=O)c2c([N+](=O)[O-])ccc(O)c21`, the Potency in experiment [1] is 9.6 µM (active); in [3], 19.2 µM (active); in [13] it was 6.85 µM (active); in experiment [4], 8.63 µM (active); in experiment [5], 3.82 µM (active); in experiment [6], 10.9 µM (active). The Potency in experiment [7] is 12.2 µM (active); in [8], 13.7 µM (active); in [10] it was 54.4 µM (active); in [12], 43.2 µM (active). In addition, in experiment [2], the Potency result was “inactive”.
As for `CCCCCCCCCCCCCCNCCO`, the Potency entry in [1], in [3], in [6], in experiment [14], in experiment [7] and in experiment [9] was “inactive” in each case. Moreover, the Potency result in experiment [10], in [12], in experiment [16] and in [17] was “inactive” throughout. Further, the Potency in experiment [2] was 10.6 µM (active); in [5], 26.6 µM (active). Moreover, in experiment [15], the molecule was classed as inactive.
`Oc1c(Br)cc(Br)c2cccnc12`: the Potency entry in experiment [1], in [3], in experiment [18], in experiment [5], in experiment [6] and in experiment [10] was “inactive” in each case. Moreover, the Potency entry in [12] is “inactive”. Besides, the Potency in [2] is 0.668 µM (active); in experiment [7], 2.98 µM (active); in experiment [8], 3.35 µM (active).
Take `CCCCC(CC)COC(=O)c1ccc(O)cc1` (centres undefined): the Potency in experiment [1] was 27.2 µM (active); in experiment [4], 48.8 µM (active); in experiment [6], 24.5 µM (active); in experiment [7], 38.8 µM (active); in experiment [8] it was 34.5 µM (active) and 38.9 µM (active); in [12], 48.8 µM (active). The Potency result in [2], in [3], in experiment [5], in [11] and in experiment [16] was “inactive” throughout. Also, the molecule was classed as inactive in experiment [15].
For `N[C@@H](CSSC[C@H](N)C(=O)O)C(=O)O`, the Potency entry in experiment [1], in experiment [2] and in [18] was “inactive” throughout. The ratio activity, negative = inhibition in experiment [13] was 3.31% [at 0.55 µM]. Besides, the values for the activity change, negative = cytotoxicity in experiment [4] and in [12] were 9.18% [at 0.55 µM] and 5.98% [at 0.55 µM], respectively. Moreover, the activation in [19] was 9.27% [at 0.756 µM]; in experiment [15], -7.58% [at 0.55 µM]; in experiment [11], -0.652% [at 0.55 µM]. In addition, the results for the viability change, negative = cytotoxic in [5] and in experiment [10] were -0.389% [at 0.756 µM] and -3.16% [at 0.55 µM], respectively. In experiment [20], the activity change, negative = inhibition is 8.01% [at 0.55 µM].
As to `CC=O`, the Potency is 36 µM (active) in experiment [1]; 25.7 µM (active) in experiment [4]; 32 µM (active) in experiment [5]; 22.9 µM (active) in experiment [6]; 45.7 µM (active) in experiment [7]; 40.7 µM (active) in experiment [8]. The values for the Potency in [10] and in experiment [12] were 45.7 µM (active) and 64.5 µM (active), respectively. Also, in experiment [2], the Potency result is “inactive”.
For the molecule `CC(=O)Nc1ccc(O)cc1`, the Potency result in experiment [1], in experiment [2], in [4], in [6], in [7] and in [8] was “inactive” each time. The Potency result in experiment [10] and in experiment [12] was “inactive” throughout.
For the molecule `Cc1cc2c(C(C)C)c(O)c(O)c(C=O)c2c(O)c1-c1c(C)cc2c(C(C)C)c(O)c(O)c(C=O)c2c1O`, the Potency in [1] was 26.6 µM (active); in experiment [4], 8.41 µM (active); in experiment [5], 8.41 µM (active); in [6], 13.3 µM (active); in [7], 9.44 µM (active); in experiment [8], 11.9 µM (active). Further, the Potency is 18.8 µM (active) in experiment [9] and 16.8 µM (active) in experiment [12]. The Potency entry in experiment [2] was “inactive”.
Consider `[O]=[Zr]`, for which the Potency result in [1], in [2], in experiment [18], in [4], in [5] and in [6] was “inactive” in each case. Further, the Potency result in experiment [7], in experiment [8], in experiment [20], in experiment [10], in experiment [11] and in experiment [12] was “inactive” throughout.
With `Cc1ccc2ccc3cccc4ccc1c2c34`, the Potency result in [1], in experiment [2], in experiment [18], in experiment [13], in experiment [4] and in [19] was “inactive” in each case. For the same molecule, the Potency entry in experiment [5], in experiment [6], in experiment [14], in experiment [8], in experiment [9] and in experiment [11] was “inactive” in each case. Besides, in experiment [12], the Potency entry is “inactive”. For the same molecule, in [15], the result was inactive.
Regarding `CC(=O)OC(OC(C)=O)c1ccc([N+](=O)[O-])o1`, the Potency in experiment [1] was 13.9 µM (active); in experiment [4] it was 49.8 µM (active); in [19], 15.6 µM (active); in [5] it was 62.2 µM (active); in experiment [6] it was 19.8 µM (active); in experiment [7] it was 49.8 µM (active). In addition, the Potency result in experiment [2] was “inactive”.
